Bioassay records from PubChem BioAssay.
This is a sample that favours compounds with a hit; in the whole collection about 13% have one here.
MARV entry inh: inhibitors of Marburg virus binding or cell entry. Marburg virus pseudotyped entry inhibition, cell reporter. Potency, µM (highest dose often 37.8 µM), inactives show at the highest dose activity change, negative = inhibition, most hits filed as inhibitors. actives 1.8% (n = 300,000). AID 540276; calls by dose curve; tested in HEK293 cells; also: potency is read from the fitted curve at half-maximal effect; % is scaled to controls: 0 for no effect and ±100 for the full control effect
HCV inh: blocks hepatitis C virus; Huh7.5.1 HCVcc-Cre infection, luciferase reporter, 44 h; Potency, µM (titrated, usually from 41.8 µM), without a hit: top-dose activity change, negative = inhibition, actives largely listed as inhibitors; actives 3.4% (n = 340,000); AID 651820; active = well fitted inhibition curve with a large enough effect; inconclusive = small, poorly fitted or top-dose-only effect, or another doubt; inactive = no such curve, though single readings can be large or run the other way; also: potency is read from the fitted curve at half-maximal effect; % is scaled to controls: 0 for no effect and ±100 for the full control effect
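Luciferase read-out (15 sec integration) after a 15 min room-temperature substrate step quantifies HCVcc-Cre infection. Cells, 1,000 per well, had compound added 4 h post-plating, then virus at ~0.5 moi, and were cultured 44 h.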
Lassa entry inh: inhibitors of Lassa virus binding or cell entry. Lassa virus pseudotype entry inhibition, cell reporter. Potency, µM (doses to about 37.9 µM), without a hit: at the highest dose activity change, negative = inhibition, hits mostly inhibitors. actives 1.2% (n = 300,000). AID 540256; calls by dose curve; tested in HEK293 cells; also: potency is read from the fitted curve at half-maximal effect; % is scaled to controls: 0 for no effect and ±100 for the full control effect; nearly all actives have a fitted effect of over 50% in size
FMDV inh: blocks foot and mouth disease virus | FMDV antiviral cell-based qHTS | actives 1.2% (n = 410,000) | Potency, µM (top dose mostly 57.9 µM), without a hit: at the highest dose activity change, negative = inhibition, usual class: inhibitors | AID 1159524; calls by dose curve; tested in HEK293T cells; also: read-out not given here; potency is read from the fitted curve at half-maximal effect; % is scaled to controls: 0 for no effect and ±100 for the full control effect; nearly all actives have a fitted effect of over 45% in size
Shiga inhibitor: Shiga toxin inhibition | actives 9.2% (n = 290,000) | AID 2315 | Vero cells, Shiga toxin protein synthesis inhibition reporter | inhibition, % at 38.7 µM; in the data active = inhibition mostly above about 28%, no sharp cut-off; inactive = mostly below about 43%; also: 0% is about no effect
Cycloheximide cs: affects cycloheximide protein synthesis inhibition readout, counter-screen. actives 12% (n = 300,000). max response, %. cell reporter, cycloheximide protein synthesis inhibition counterscreen; in the data active = max response mostly above about 13%, no sharp cut-off; inactive = mostly below about 14%; also: read at 38.3 µM for the half of the compounds with a filed dose; 0% is about no effect
Active calls of the source: *; ? = inconclusive; nt = no result given; [ ] = remark or other dose.

SMILES	MARV entry inh	HCV inh	Lassa entry inh	FMDV inh	Shiga inhibitor	Cycloheximide cs
CN=C1S/C(=C\c2ccc(SC)cc2)C(=O)N1C	2.9%[46.1 µM]	?	?	20.8%	56.0*	33.0*
CCc1cccc(N=c2c([N+](=O)[O-])nn(-c3ccc4c(c3)OCCO4)n2O)c1	?	10µM*	?	?	71.3*	11.3
CCCOc1ccc2[nH]c(C(=O)N/N=C/c3cc(OC)c(OC)c(OC)c3)cc2c1	nt	-12.6%	nt	-12.3%	3.8	0.5
c1ccc(CSc2ccc(-c3ccc4c(c3)OCO4)nn2)cc1	?	-11.3%	?	30.3%	37.6	27.4*
O=C(Nc1cc2c(cc1Cl)OCCCO2)c1ccc(F)cc1	4.0%	-26.9%	-0.4%	11.0%	113.8*	89.1*
Cc1ccc(-c2nnn(CC(=O)O)n2)cc1	7.6%[46.1 µM]	-1.8%	-16.9%	7.9%	2.2	-3.3
CCOC(=O)/C=C1\NC(C)(C)Cc2cc(OC)c(O)cc21	8.0%	-24.6%	2.3%	nt	-0.8	-7.6
CCOC(=O)c1cnc2ccc(Cl)cc2c1Nc1ccc(N2CCOCC2)cc1	-2.6%[46.1 µM]	nt	?	22.4µM*	nt	nt
CCCc1cc2c(=O)c(-c3ccc4c(c3)OCCO4)coc2cc1OC(=O)c1ccco1	?	-0.6%	-26.0%	55.0%	97.7*	30.3*
Cc1ccc(NC(=O)CSc2ncc3ccccn23)cc1	5.6%[46.1 µM]	29.5%	-0.5%	20.5%	69.6*	28.1*
CCCOc1ccccc1-c1nc2c([nH]1)c(=O)[nH]c(=O)n2C	-15.2%[46.1 µM]	?	-26.0%	-17.6%	-11.0	-2.0
COc1ccc(N/C=C\C(=O)c2ccc3c(c2)OCO3)cc1	?	-24.7%	?	16.6%	87.7*	63.2*
Cc1csc2nc(CSc3nc4ccccc4o3)cn12	-0.7%	1.6%	?	23.5%	70.6*	53.1*
COc1ccc(N(Cc2cc3ccccc3[nH]c2=O)S(=O)(=O)c2ccc(C)cc2)cc1	nt	-1.6%	nt	-15.9%	38.8*	26.9*
Cc1ccc(OCCSc2nc3ccccc3n2CC(=O)N2CCOCC2)cc1C	-22.3%[46.1 µM]	nt	26.4%[46.1 µM]	0.0%	nt	nt
O=C(CSc1nc2[nH]ncc2c(=O)n1-c1ccccc1)N1CCCCCC1	nt	nt	nt	nt	-2.2	-2.0
O=C(OC1CNC(C#Cc2cc3ncnc(Nc4ccc(OCc5cccc(F)c5)c(Cl)c4)c3s2)C1)N1CCOCC1 (centres undefined)	nt	nt	2.81µM*	nt	nt	nt
Cc1ccc(C(C(=O)NCc2ccco2)N(C(=O)CNC(=O)c2cccs2)c2ccc(C)cc2C)cc1 (centres undefined)	?	-14.3%	-27.1%	nt	67.7*	15.8*
CCOc1ccc(CNC(=O)C2CCCN(S(=O)(=O)N3CC(C)CC(C)C3)C2)cc1OC (centres undefined)	nt	-1.1%	nt	0.9%	-5.7	-2.0
OC[C@@H]1CCCN1Cc1cn(-c2ccccc2)nc1-c1ccc2c(c1)OCO2	nt	-9.9%	nt	2.2%	19.1	-0.1
Cc1ccc(OCC(O)CN2C(=O)NC(C)(C)C2=O)c(C)c1 (centres undefined)	19.8%	21.3%	4.1%	8.6%	-1.0	-0.9
CCCCC(CC)C(=O)Oc1ccc(O)c(C(C)(C)C)c1 (centres undefined)	?	?	10µM*	14.2%	24.5	8.5
O=C(O)c1c(Cl)c(Cl)c(Cl)c(Cl)c1C(=O)N1CCCCCC1	-15.4%[46.1 µM]	12.0%	-1.0%	-0.6%	-26.9	-2.4
O=P(CCc1ccccc1)(c1ccccc1)c1ccccc1	-1.0%[46.1 µM]	7.5%	0.0%[46.1 µM]	13.0%	nt	nt
Cc1cc2c(N3CCCCC3C)ncnc2s1 (centres undefined)	-10.3%	?	?	-29.7%	-23.7	1.1
SMILES	MARV entry inh	HCV inh	Lassa entry inh	FMDV inh	Shiga inhibitor	Cycloheximide cs
Cc1ccc(C(CNS(=O)(=O)c2ccccc2)N2CCN(C)CC2)cc1 (centres undefined)	1.0%	-14.5%	21.2%	18.4%	nt	nt
COc1ccc(CNC(=O)CN(CC2CCCO2)C(=O)CNS(=O)(=O)c2ccccc2)cc1 (centres undefined)	5.4%[46.1 µM]	3.8%	-14.9%	-3.9%	-7.5	1.7
COc1cccc(C(C)N(C)Cc2nc(COc3ccccc3)no2)c1 (centres undefined)	nt	-2.5%	nt	-25.0%	24.5	-3.5
Cc1ccc2[nH]c(C(=O)N/N=C/c3ccccc3O)c(C)c2c1	nt	3.55µM*	nt	81.7%	61.2*	25.4*
CC(C)C(NC(=O)c1ccccc1)C(=O)NC1CCCc2ccccc21 (centres undefined)	nt	13.5%	nt	6.9%	nt	nt
Cn1nc(-c2ccc(C(=O)Nc3ccc(OC(F)(F)F)cc3)cc2)c2ccccc2c1=O	nt	nt	-1.6%[46.1 µM]	14.1µM*	nt	nt
Cc1ccc(OC(=O)c2cccc(S(=O)(=O)N(C)C)c2)c(-n2nc3ccccc3n2)c1	3.8%[46.1 µM]	-13.3%	11.6%	6.5%	72.6*	63.8*
CCc1ccc(CNc2ccc3c(c2)ncn3C(C)(C)C)cc1	10µM*	-29.2%	1.78µM*	0.0%	93.6*	39.5*
COc1ccc(NC(=S)Nc2cc(S(=O)(=O)N3CCCCC3)ccc2OC)cc1	-24.8%	8.6%	-2.9%	nt	-4.5	0.9
Cc1ccc(C(=O)c2cc3c(cc2[N+](=O)[O-])OCCO3)cc1	-19.7%	3.1%	0.9%	36.9%	35.4	15.8*
O=c1[nH]c(=O)n(C2CCCCCC2)c(O)c1C=NCC1CCCO1 (centres undefined)	?	10.8%	-0.4%	0.0%	-18.5	-3.1
Cc1occc1-c1nnc(SCC(=O)Nc2nc(C(C)(C)C)cs2)o1	?	?	-22.1%	-23.3%	49.6*	27.4*
COc1ccc(C(=O)NN/C(=N/S(=O)(=O)c2ccc(C)cc2)c2ccccc2)cc1	?	24.1%	8.91µM*	62.7%	58.8*	51.5*
Fc1cccc(Cc2noc(CN3CCCN(C4Cc5ccccc5C4)CC3)n2)c1	11.2µM*	-3.5%	6.9%[46.1 µM]	7.3%	46.8	2.7
CCCCOc1ccc(C(=O)NCCS(=O)(=O)N2CCN(c3ccccc3OC)CC2)cc1	nt	nt	?	14.1µM*	nt	nt
Cc1ccc(C(=O)c2cc3ccccc3o2)cc1[N+](=O)[O-]	0.4%[46.1 µM]	1.4%	21.0%[46.1 µM]	23.5%	31.3	16.7
CCOC(=O)N1CCC(NC(=O)CCC(=O)N2CCOc3ccccc32)CC1	7.9%	5.5%	4.5%	-12.5%	3.7	6.9
O=C1C2CC=CCC2C(=O)N1n1cnnc1 (centres undefined)	nt	-4.4%	nt	-15.0%	-9.8	-8.3
Cc1ccc2c(c1)-c1c(cnn1CC(=O)N1CCN(c3cc(C)ccc3C)CC1)CO2	6.1%[46.1 µM]	nt	nt	?	nt	nt
COc1ccc(SN=C2C(C)=CC(=O)C=C2C)cc1	-15.1%[46.1 µM]	0.1%	?	?	-5.1	-1.8
N#C/C(=C\c1ccc(N2CCOCC2)o1)C(=O)Nc1ccc(O)cc1	?	?	?	20.4%	67.6*	31.3*
CC1=CCC2C(=O)N(c3nc4ccccc4n3C)C(=O)C2C1 (centres undefined)	11.8%	12.8%	-6.3%	14.0%	-3.2	-1.7
C#CCCCO/N=C1\C[C@@H](O)[C@@H](O)[C@@H]2[C@@H]3C(=O)N(Cc4ccccc4)C(=O)[C@@H]3CC[C@H]12	11.0%[14.2 µM]	nt	nt	nt	nt	nt
O=C(CSc1nccn1Cc1ccco1)Nc1cccc(F)c1	nt	?	2.1%[46.1 µM]	19.6%	38.8*	26.9*
Cn1ccnc1SCC(=O)Nc1cccc2ccccc12	?	6.3%	17.9%	19.5%	25.0	38.9*
c1ccc(CNc2ncnc3c2ncn3C2CCCCO2)cc1 (centres undefined)	15.9%	6.8%	12.2%	nt	52.3	32.4*
